3T3 cytotox: NIH 3T3 cell cytotoxicity. NIH 3T3 viability, CellTiter-Glo ATP luminescence, 48-72 h. Potency, µM (highest dose often 96.7 µM), without a hit: top-dose activity change, negative = cytotoxicity, hits mostly inhibitors. actives 4.3% (n = 94,000). AID 1345082; also: % is scaled to controls: 0 for no effect and ±100 for the full control effect; nearly all actives have a fitted effect of over 55% in size
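Cytotoxicity is measured as loss of cellular ATP: NIH 3T3 cells (400/well) are exposed to compound for 48 or 72 hr at 37 °C, then CellTiter-Glo luminescence is imaged after 10 min at room temperature.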
FLuc inh-1: inhibitors of firefly (Photinus pyralis) luciferase; purified P. pyralis luciferase, luminescence, biochemical; actives 2.5% (n = 76,000); Potency, µM (titrated, usually from 115 µM), hits mostly inhibitors; P08659; also: % is scaled to controls: 0 for no effect and ±100 for the full control effect; nearly all actives have a fitted effect of over 65% in size
Target sequence (P08659 whole entry, looked up): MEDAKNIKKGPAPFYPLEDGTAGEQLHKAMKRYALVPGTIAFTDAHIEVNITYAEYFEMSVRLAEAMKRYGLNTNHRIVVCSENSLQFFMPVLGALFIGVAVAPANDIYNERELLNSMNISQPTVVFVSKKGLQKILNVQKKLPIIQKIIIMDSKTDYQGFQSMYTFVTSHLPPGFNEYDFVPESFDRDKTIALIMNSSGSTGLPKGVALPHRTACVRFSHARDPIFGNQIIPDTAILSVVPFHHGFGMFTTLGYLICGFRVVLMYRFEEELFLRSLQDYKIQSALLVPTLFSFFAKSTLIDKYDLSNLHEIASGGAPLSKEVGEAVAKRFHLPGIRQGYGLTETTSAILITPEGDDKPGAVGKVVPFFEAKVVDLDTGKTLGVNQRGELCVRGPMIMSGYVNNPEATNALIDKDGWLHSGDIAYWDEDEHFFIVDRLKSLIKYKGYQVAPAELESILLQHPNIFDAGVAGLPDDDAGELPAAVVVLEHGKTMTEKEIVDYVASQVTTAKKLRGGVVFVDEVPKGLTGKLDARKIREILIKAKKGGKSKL
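Purified 10nM P. pyralis luciferase with 10uM D-luciferin and 10uM ATP in 50mM Tris acetate pH 7.5, 10mM Mg acetate, 0.01% Tween-20, 0.05% BSA. qHTS titration; luminescence read by CCD imager.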
SNCA expr inh: SNCA gene expression inhibition. HEK-293 SNCA-luciferase knock-in, luminescence, 24 h. actives 0.17% (n = 140,000). Potency, µM (top dose mostly 57.2 µM), inactives show at the top dose activity change, negative = inhibition, actives largely listed as inhibitors;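 also: plate controls were DMSO cells for no effect and cell-free wells for full effect; nearly all actives have a fitted effect of over 45% in size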
HEK cytotox: HEK 293 cell cytotoxicity | HEK 293 viability, ATP luminescence (CellTiter-Glo), 48-72 h | Potency, µM (top dose mostly 115 µM), for the others: at the top dose activity change, negative = cytotoxicity, actives largely listed as inhibitors | actives 6.6% (n = 94,000); also: % is scaled to controls: 0 for no effect and ±100 for the full control effect; nearly all actives have a fitted effect of over 60% in size
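CellTiter-Glo luminescence (cellular ATP) was read after 48 or 72 hr of compound exposure at 37 degree Celsius. Cells were HEK 293 plated at 250 cells/well.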
HEK293 viab: cell viability loss counter-screen | HEK-293-SNCA-luc viability, GF-AFC fluorescence, 24 h | Potency, µM (titrated, usually from 57.1 µM), without a hit: at the highest dose activity change, negative = cytotoxicity, usual class: cytotoxic | actives 0.12% (n = 150,000);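 also: 0% = DMSO-treated cells and -100% = medium-only wells without cells; nearly all actives have a fitted effect of over 30% in size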
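HEK-293-SNCA-luc cells (1500/well) plated 24 h, then exposed 24 h to a dilution series; GF-AFC added 30 min at 37C, fluorescence 405/540 nm; normalised to medium-only and DMSO wells, Hill fit.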
NPR1 antag: blocks ANP-stimulated signaling of human Npr1 receptor | HEK293 hNpr1 GloSensor cGMP, ANP-stimulated luminescence | Potency, µM (titrated, usually from 46.3 µM), inactives show top-dose activity change, negative = inhibition, hits mostly inhibitors | AID 1347048 | actives 1.6% (n = 76,000) | P16066; calls by dose curve; also: % is scaled to controls: 0 for no effect and ±100 for the full control effect; nearly all actives have a fitted effect of over 60% in size
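HEK293 cells stably expressing human Npr1 and cGMP GloSensor pGS-40F, loaded 2 h with 2% GloSensor reagent, given compound 30 min at room temperature. Luminescence read before and 20 min after 0.1 nM hNppA.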
FLuc SDR no ATP: firefly luciferase binding stabilization, ATP absent. shares compounds with FLuc inh-1. AID 1963318. Potency, µM (series often up to 32.7 µM), for inactives: top-dose activation (signal gain), most hits filed as activators. Purified FLuc-C-HiBiT, Nano-Glo HiBiT luminescence, no ATP. actives 7.8% (n = 1,300); also: nearly all actives have a fitted effect of over 55% in size
FLuc SDR ATP: binders stabilizing firefly luciferase, plus ATP; shares compounds with FLuc inh-1; purified FLuc-C-HiBiT + ATP, HiBiT complementation luminescence; Potency, µM (series often up to 32.7 µM), for inactives: at the top dose activation (gain of signal), usual class: activators; actives 8.7% (n = 1,300); AID 1963319;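 also: signal reports ligand binding via conformational change of the enzyme rather than luciferase catalysis; % of control where 0% means no effect; nearly all actives have a fitted effect of over 55% in size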
FLuc inh-2: firefly luciferase enzyme inhibition; shares compounds with FLuc inh-1; purified FLuc-C-HiBiT enzyme, luciferin luminescence; Potency, µM (top dose mostly 32.7 µM), inactives show at the top dose activity change, negative = inhibition, hits mostly inhibitors; actives 42% (n = 1,300); also: % is scaled to controls: 0 for no effect and ±100 for the full control effect; nearly all actives have a fitted effect of over 70% in size
Starred values were filed as active, the others as inactive; i = inactive; ? = inconclusive; · = no result given; [ ] = another dose, or the depositor's remark. Sampled rows, rich in hits. Any-hit rate of the full collection: about 7.4%. Unless noted, calls follow the shape of the dose curve; as a rule, active = well fitted curve in the direction sought with a large enough effect; inconclusive = small, poorly fitted or top-dose-only effect, or another doubt; inactive = no such curve, though single readings can be large; an effect the other way counts as inactive or inconclusive. Potency is read from the fitted curve at half-maximal effect.

SMILES	3T3 cytotox	FLuc inh-1	SNCA expr inh	HEK cytotox	HEK293 viab	NPR1 antag	FLuc SDR no ATP	FLuc SDR ATP	FLuc inh-2
CN1CCN(C(=O)COc2ccc(-c3nc4ccccc4s3)cc2)CC1	·	·	·	·	·	·	1.6µM*	?	0.5µM*
COc1ccc(-c2cc3c(cn2)CN(C)CCN3)cn1	?	6.3µM*	4%[87.6 µM]	-24%[230 µM]	-6%[87.6 µM]	-21%[70.6 µM]	20%[65.7 µM]	15%[65.7 µM]	?
COc1ncccc1-c1cnc2[nH]cc(CC(=O)N3CCN(C)CC3)c2c1	?	i	9%[87.6 µM]	-25%[172 µM]	2%[87.6 µM]	3%[70.6 µM]	·	·	·
COc1cc2c(cc1OCC1CC1)NC(=O)C21CCN(CCC(C)C)CC1	?	i	28%[87.6 µM]	-28%[172 µM]	-1%[87.6 µM]	3%[70.6 µM]	·	·	·
O=C(c1ccccc1)N1C[C@@H]2C[C@H](C1)c1ccc(-c3ccc(Cl)cc3)c(=O)n1C2	63µM*	i	29%[87.6 µM]	?	-18%[87.6 µM]	-15%[70.6 µM]	·	·	·
CCCN1CCNc2cc(Nc3ccccc3)ncc2C1	?	6.3µM*	77%[87.6 µM]	89µM*	?	-1%[70.6 µM]	27%[65.7 µM]	19%[65.7 µM]	?
Cc1ccccc1-c1ccc2n(c1=O)C[C@H]1C[C@@H]2CN(C(=O)Nc2cccc(F)c2)C1	-6%[174 µM]	i	40%[87.6 µM]	4%[172 µM]	-6%[87.6 µM]	8%[70.6 µM]	·	·	·
COc1ccc(-c2cc([C@H]3CN4CC[C@H]3C[C@@H]4CNS(=O)(=O)c3cccs3)n(C)n2)cc1OC	?	i	2%	?	-8%	0%	·	·	·
O=C1NC2(CN(CC3CC3)C2)Oc2ccccc21	-12%[138 µM]	i	19%[87.6 µM]	-14%[172 µM]	12%[87.6 µM]	1%[70.6 µM]	·	·	·
O=C(Nc1ccc2c(c1)OCCO2)c1cccn(Cc2ccccc2)c1=O	·	·	122%	·	10%	·	16%	11%	?
COc1ccc2c(c1)C1(CCN(C(=O)Nc3ccc4c(c3)OCCO4)C1)C(=O)N2C (stereo unspecified)	-4%	10µM*	99%	-29%	-7%	-15%	22%	15%	?
O=C1OCC2(CCN(Cc3ccn[nH]3)C2)N1c1ccncc1 (stereo unspecified)	?	i	-7%[87.6 µM]	-4%[172 µM]	8%[87.6 µM]	4%[70.6 µM]	·	·	·
CCn1cc(-c2cc3c(cn2)CN(C)CCN3)cn1	·	·	·	·	·	·	16%[65.7 µM]	9%[65.7 µM]	?

Bioassay records deposited in PubChem by National Center for Advancing Translational Sciences (NCATS).
